KCNQ2 block: rat KCNQ2 potassium channel inhibitors, primary screen, cell-based, CHO-K1, FluxOR thallium flux, B-score; 20 min; stronger effect = lower value; B-score at 10 µM; hit rate 1.1% among 310,000;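 active means fluorescence ratio B-score at most minus 3 library SDs, with starting brightness B-score within 2 library SDs, cut at about -5.5 in these data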
Target sequence (O88943 whole entry, looked up): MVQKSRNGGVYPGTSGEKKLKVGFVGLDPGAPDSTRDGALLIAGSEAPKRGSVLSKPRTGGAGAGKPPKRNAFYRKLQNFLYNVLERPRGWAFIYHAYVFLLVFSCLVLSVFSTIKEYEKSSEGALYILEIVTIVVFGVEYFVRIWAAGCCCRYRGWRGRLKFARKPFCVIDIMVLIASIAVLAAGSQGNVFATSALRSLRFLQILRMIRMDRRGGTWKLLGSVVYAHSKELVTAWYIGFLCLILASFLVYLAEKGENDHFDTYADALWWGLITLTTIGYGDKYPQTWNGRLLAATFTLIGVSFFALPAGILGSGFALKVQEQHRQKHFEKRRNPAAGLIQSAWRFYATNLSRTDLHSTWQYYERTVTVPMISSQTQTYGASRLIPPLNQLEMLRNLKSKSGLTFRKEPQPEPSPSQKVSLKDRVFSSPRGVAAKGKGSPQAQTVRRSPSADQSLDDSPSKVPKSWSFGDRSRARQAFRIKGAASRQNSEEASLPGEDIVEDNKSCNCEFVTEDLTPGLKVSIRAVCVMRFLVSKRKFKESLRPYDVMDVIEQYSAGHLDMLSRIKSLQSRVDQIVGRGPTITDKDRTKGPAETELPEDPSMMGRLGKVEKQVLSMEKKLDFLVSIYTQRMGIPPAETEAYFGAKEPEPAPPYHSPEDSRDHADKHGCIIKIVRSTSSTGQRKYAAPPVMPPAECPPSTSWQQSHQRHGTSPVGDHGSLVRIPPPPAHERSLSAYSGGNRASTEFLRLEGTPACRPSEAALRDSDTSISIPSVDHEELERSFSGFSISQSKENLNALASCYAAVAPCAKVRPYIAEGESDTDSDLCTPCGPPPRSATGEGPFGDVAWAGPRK
KCNQ2 enhance: potentiators of rat KCNQ2 potassium channel | Potassium voltage-gated channel subfamily KQT member 2 (Rattus norvegicus), O88943 | CHO-K1 KCNQ2, FluxOR thallium flux fluorescence; stronger effect = higher value | B-score at 10 µM | hit rate 0.54% among 310,000 | AID 2239, 2010;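 active means fluorescence ratio B-score at least 3 SD of library B-scores, with initial fluorescence B-score within 3 of them, cut at about 5.3 in these data; same plate scores as AID 2156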;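 further: B-score of peak minus minimum over baseline fluorescence ratio after K+ and Tl+ stimulus; positive B-score means potentiation of KCNQ2 with more thallium influx and brighter signal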
Kir21 confirm: mouse Kir2.1 channel blockers, retest, confirmation, cell-based, FluxOR thallium flux, duplicate; Tl flux remaining, % of negative control (stronger effect = lower value), % at 10 µM; AID 2032, 2009; shares compounds with KCNQ2 enhance; hit rate 41% among 2,300; Kir2.1-expressing cells, FluxOR thallium flux fluorescence; stronger effect = lower value;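 active means Primary-screen hit whose thallium flux fell at least 3 control SD below untreated wells in both duplicates, with normal baseline fluorescence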
HEK293 ctr: alters thallium flux in parental HEK293 cells, Kir2.1 counter-screen | shares compounds with KCNQ2 enhance | FluxOR thallium flux fluorescence; 0% = unstimulated blank wells | FluxOR signal as % of negative control (100 = no effect), % at 10 µM | hit rate 19% among 2,300 | AID 2105;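 active means dye signal at least 3 control SD above or below untreated wells in both duplicates, raw fluorescence within 3, either direction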;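 further: percent is based on the flux ratio of peak minus minimum fluorescence over baseline F0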
CHO-K1 ctr: nonspecific thallium flux increase in parental CHO-K1, confirmation, counter-screen for KCNQ2 potentiator project, cell-based, FluxOR thallium flux, duplicate. shares compounds with KCNQ2 enhance. parental CHO-K1 cells, FluxOR thallium flux fluorescence; zero = vehicle mean+3SD, 100% = vehicle-minus-blank window. activity increase over 3SD of controls, % at 10 µM. hit rate 43% among 1,200;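 active means signal rise of at least 3 SD above the untreated control mean, in both duplicate wells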;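 further: counter screen of KCNQ2 potentiator hits so any rise reflects channel-independent effects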
KCNQ1 pot spec: human KCNQ1 channel potentiation off-target, confirmation, selectivity assay for KCNQ2 potentiator project, cell-based, CHO, FluxOR thallium flux; hit rate 28% among 1,200; shares compounds with KCNQ2 enhance; CHO KCNQ1 stable, FluxOR thallium flux fluorescence; beyond 3SD, as % of vehicle-control signal; activation over 3SD threshold, % at 10 µM; AID 2283, 2010;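 active means fluorescence ratio rise of at least 3 SD of vehicle wells above their mean, in both replicate wells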
KCNQ2 pot confirm: rat KCNQ2 channel potentiators, confirmation, cell-based, CHO, FluxOR thallium flux, duplicate. shares compounds with KCNQ2 enhance. CHO-KCNQ2 cells, FluxOR thallium flux fluorescence. potentiation, less the hit threshold, % at 10 µM. hit rate 68% among 1,200;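 active means fluorescence ratio rising 3 SD or more over the vehicle control mean in both replicates, plus primary screen hit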;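 further: peak minus minimum thallium fluorescence divided by baseline after K/Tl stimulus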
Kir2-1 sel: mouse Kir2.1 channel activation off-target, confirmation, selectivity assay for KCNQ2 potentiator project, cell-based, HEK293, FluxOR thallium flux | shares compounds with KCNQ2 enhance | HEK293 Kir2.1, FluxOR thallium flux fluorescence | activity over 3SD threshold, % at 10 µM | hit rate 2% among 1,200;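 active means fluorescence ratio rise of at least 3 SD above the vehicle-control mean, seen in both replicates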
KCNQ2 W236L pot: potentiators of retigabine-insensitive KCNQ2 W236L, mechanism study for KCNQ2 potentiator project, cell-based, rat KCNQ2 W236L, CHO, automated patch clamp | shares compounds with KCNQ2 enhance | automated patch clamp current | current increase over 3SD of negative controls (%), stronger effect = higher value, % at 25 µM | hit rate 10% among 940;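 active means current increase at least 3 SD of the untreated controls above them in both duplicate recordings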
Of the large screens only hits and unclear results are named; the others gave an inactive call (follow-up assays come after a bar, where shown). An excerpt weighted towards active compounds, which were near 1.6% of everything screened.

O=C(NC(=S)N1CCN(c2ccc(C(F)(F)F)cc2[N+](=O)[O-])CC1)c1cccs1	none
O=C(CCC(=O)N1CCOc2ccc(Cl)cc21)NCCCN1CCC(Cc2ccccc2)CC1	none (no result: KCNQ2 enhance) | Kir21 confirm inactive | HEK293 ctr inactive
CC(C)c1ccc(C2CC(=O)c3cnc(N4CCc5ccccc5C4)nc3C2)cc1 (centres undefined)	none (no result: KCNQ2 enhance)
CCC(CC)C(=O)c1c[nH]c(C(=O)N2CCN(c3ccc(OC)cc3)CC2)c1	none (no result: KCNQ2 enhance)
O=C(Cc1ccsc1)NCC(=O)Nc1ccc(F)c(F)c1	none
COc1ccc(C(=O)COC(=O)CNC(=O)c2cc(OC)cc(OC)c2)cc1	none (no result: KCNQ2 enhance)
O=C(NC(=S)Nc1nc(-c2ccc([N+](=O)[O-])cc2)cs1)c1ccco1	KCNQ2 enhance 10 | Kir21 confirm inactive | HEK293 ctr 168% | CHO-K1 ctr inactive | KCNQ1 pot spec 44 | KCNQ2 pot confirm inactive | Kir2-1 sel inactive
CCc1nccn1CCC(=O)NC1CCCc2c1cnn2-c1ccc(F)cc1F (centres undefined)	none
Cc1noc(C)c1CSc1ncnc2sc(C)c(C)c12	none
Cc1ccc(C2CC2C(=O)NNC(=S)Nc2cccc(C)c2)cc1 (centres undefined)	KCNQ2 enhance 9.2 | Kir21 confirm inactive | HEK293 ctr inactive | CHO-K1 ctr inactive | KCNQ1 pot spec inactive | KCNQ2 pot confirm 64 | Kir2-1 sel inactive | KCNQ2 W236L pot inactive
Cc1c(C(=O)N(C)Cc2ccccc2)oc2c(Cl)cccc12	none (no result: KCNQ2 enhance)
COc1ccccc1NC(=O)c1cc(C)oc1C	none (no result: KCNQ2 enhance)
O=C(Nc1ccc2c(c1)CCC2)Nc1ccccc1F	none
CC(C)c1csc(CN2CCC(n3nccc3NC(=O)Cc3ccccc3)CC2)n1	none (no result: KCNQ2 enhance)
O=S1(=O)CCC(N=Cc2cc(Br)ccc2O)C1 (centres undefined)	KCNQ2 enhance 6.4 | Kir21 confirm inactive | HEK293 ctr inactive | CHO-K1 ctr 21 | KCNQ1 pot spec inactive | KCNQ2 pot confirm 22 | Kir2-1 sel inactive | KCNQ2 W236L pot inactive
CC1CCC(NC(=O)COC(=O)CCC(=O)c2ccc(Cl)s2)CC1 (centres undefined)	none
CCCCCCOC(=O)C[N+](C)(C)CCOC1CC2CCC1(C)C2(C)C (centres undefined)	none (no result: KCNQ2 enhance) | Kir21 confirm 24.5% | HEK293 ctr inactive
O=C(c1ccco1)N(CCC(c1ccccc1)c1ccco1)Cc1ccco1 (centres undefined)	KCNQ2 block -6.76 | Kir21 confirm 72.0% | HEK293 ctr inactive
COC(=O)CCSc1nc(N2CCOCC2)c2c(c1C#N)CC(C)(C)OC2	none
C=C1CCN([C@@H](CC(C)C)C(=O)Nc2nc3ccc(Cl)cc3s2)S(=O)(=O)c2ccccc21	none (no result: KCNQ2 enhance)
CN(C(=O)COC(=O)c1ccc2c(=O)n3c(nc2c1)CCC3)C1CCS(=O)(=O)C1 (centres undefined)	none
Cc1ccc(NC(=S)NCCc2c[nH]c3ccccc23)c(C)c1	none (no result: KCNQ2 enhance) | Kir21 confirm 76% | HEK293 ctr inactive
COc1cccc(C(=O)Nc2ccncc2)c1OC	KCNQ2 enhance 7.2 | Kir21 confirm inactive | HEK293 ctr inactive | CHO-K1 ctr inactive | KCNQ1 pot spec inactive | KCNQ2 pot confirm inactive | Kir2-1 sel inactive
O=C(NC(=S)Nc1ccccc1Cl)c1ccco1	KCNQ2 enhance 11 | Kir21 confirm inactive | HEK293 ctr 154% | CHO-K1 ctr inactive | KCNQ1 pot spec inactive | KCNQ2 pot confirm 4.7 | Kir2-1 sel inactive | KCNQ2 W236L pot inactive
O=c1c2c(n3nnnc3n1Cc1ccccc1)-c1ccccc1CC21CCCC1	none (no result: KCNQ2 enhance)
COc1ccc(Cl)c2sc(N(CCN(C)C)C(=O)CCS(=O)(=O)c3ccc(C)cc3)nc12	none (no result: KCNQ2 enhance)
CC(CCc1ccccc1)NC(=S)NC(=O)c1ccco1 (centres undefined)	KCNQ2 enhance 5.6 | Kir21 confirm inactive | HEK293 ctr 183% | CHO-K1 ctr inactive | KCNQ1 pot spec inactive | KCNQ2 pot confirm inactive | Kir2-1 sel inactive | KCNQ2 W236L pot inactive
COc1cccc(NC(=O)Nc2cccs2)c1	none
CC(=O)c1cn(CCC(C)C)c(=O)[nH]c1=O	none
CC(C)(C)c1nn(-c2ccccc2)c2[nH]c(=O)c(C=O)cc12	KCNQ2 enhance 6.8 | Kir21 confirm inactive | HEK293 ctr inactive | CHO-K1 ctr 4.4 | KCNQ1 pot spec 12.4 | KCNQ2 pot confirm inactive | Kir2-1 sel inactive
Nc1ccc(C(=O)Nc2ccccc2C(=O)O)cc1	none
Cc1cc(NC(=O)Cn2nc([N+](=O)[O-])c(Br)c2C)no1	none
c1ccc(-c2csc3ncnc(N4CCc5ccccc5C4)c23)cc1	none (no result: KCNQ2 enhance) | Kir21 confirm inactive | HEK293 ctr inactive
Cc1ccc(OCC(O)CN2CCc3ccccc3C2)c(C)c1 (centres undefined)	none (no result: KCNQ2 enhance) | Kir21 confirm 28.5% | HEK293 ctr inactive
CCn1ncc(N2CCOCC2)c(Cl)c1=O	none (no result: KCNQ2 enhance)
COc1ccc2c(c1)CCCN2C(N)=O	none (no result: KCNQ2 enhance)
CCOC(=O)c1c(NC(=S)Nc2ccccc2)sc2c1CC(C)(C)SC2	none (no result: KCNQ2 enhance)
CCN(CC)c1ccc(NC(=O)c2cccc(F)c2)c(C)c1	KCNQ2 enhance 17.3 | Kir21 confirm inactive | HEK293 ctr inactive | CHO-K1 ctr inactive | KCNQ1 pot spec inactive | KCNQ2 pot confirm 48.9 | Kir2-1 sel inactive | KCNQ2 W236L pot inactive
O=c1c2cc(Br)ccc2nc(-c2ccc(Cl)cc2)n1O	KCNQ2 enhance 17 | Kir21 confirm inactive | HEK293 ctr 566% | CHO-K1 ctr inactive | KCNQ1 pot spec 41 | KCNQ2 pot confirm 93 | Kir2-1 sel 15 | KCNQ2 W236L pot inactive
CN(C(=O)CN(c1ccccc1)S(=O)(=O)c1ccc(F)cc1)C1CCS(=O)(=O)C1 (centres undefined)	none
O=C(Cc1sc(-c2ccccc2)nc1-c1ccccc1)Nc1ccccc1	none
